A short description of assay [1]: qHTS assay to test for compound auto fluorescence at 535 nm (green) in HEK293 cells (AID 720680).
A short description of assay [2]: qHTS assay to test for compound auto fluorescence at 460 nm (blue) in HEK293 cell free culture (AID 720681). A digest of the protocol:
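Blue fluorescence (Ex 405/Em 460 nm, triamterene-equivalent) was read immediately after pin transfer of compound or DMSO into medium (DMEM, 10% FBS) without cells.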
(Quantitative high-throughput screening tests each substance at several concentrations.)

Assay [3] is described as follows: qHTS assay to test for compound auto fluorescence at 535 nm (green) in HEK293 cell free culture (AID 720682). A digest of the protocol:
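Green-channel intensity (Ex/Em 485/535 nm) was recorded from compound-treated wells containing only DMEM with 10% FBS. Fluorescein provided the equivalency standard.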

Assay [4] in a line: qHTS assay to test for compound auto fluorescence at 590 nm (red) in HEK293 cell free culture (AID 720683). A digest of the protocol:
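Red-channel autofluorescence of compounds in culture medium (DMEM, 10% FBS), no cells, measured at 540/590 nm. Rose Bengal sodium is the reference fluorophore for equivalence.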

A short description of assay [5]: qHTS assay to test for compound auto fluorescence at 590 nm (red) in HepG2 cell free culture (AID 720684). An outline of the steps: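 No cells present: MEM + 10% FBS only. Compound pinned in, red label read (540/590 nm). Activity = fluorescence equivalent to Rose Bengal sodium.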
Assay [6] is described as follows: qHTS assay to test for compound auto fluorescence at 460 nm (blue) in HepG2 cell free culture (AID 720685). An outline of the steps: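 Cell-free plates of MEM plus 10% FBS received 23 nL compound or DMSO vehicle; blue-channel (405/460 nm) intensity scored against triamterene as reference fluorophore.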
A short description of assay [7]: qHTS assay to test for compound auto fluorescence at 535 nm (green) in HepG2 cell free culture (AID 720686).
The nature of assay [8]: qHTS assay to test for compound auto fluorescence at 460 nm (blue) in HepG2 cells (AID 720687). A digest of the protocol:
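Blue-channel autofluorescence (Ex/Em 405/460 nm, triamterene-equivalent) was measured after 1 hr compound exposure at 37 C, 5% CO2. Cells were HepG2, plated overnight at 37 C in MEM plus 10% FBS.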

Assay [9] has as its target Glucocorticoid receptor (Homo sapiens) (UniProt P04150). Put plainly: qHTS assay to identify small molecule agonists of the glucocorticoid receptor (GR) signaling pathway (AID 720691; active = well fitted activation curve with a large enough effect in the signal ratio in the repeat runs, not every such curve was filed as active; the % refers to the signal ratio; also: potency is read from the fitted curve at half-maximal effect). The following applies: GR-bla HeLa, beta-lactamase reporter ratio, 18 h; activation: at 62.4 µM (top of the series). An outline of the steps: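 Compounds in DMSO, alongside positive controls, were added to GR-bla HeLa reporter cells and incubated 18 h at 37 C; GRE-driven beta-lactamase was detected by fluorescence after 2 h with FRET substrate at room temperature.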

Assay [10] shares this target. Put plainly: qHTS assay to identify small molecule antagonists of the glucocorticoid receptor (GR) signaling pathway (AID 720692; active = well fitted inhibition curve with a large enough effect in the signal ratio in the repeat runs, not every such curve was filed as active; the % refers to the signal ratio). A digest of the protocol: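 In a 1536-well cell format, compounds were added 4 h after seeding GR-bla HeLa cells, together with dexamethasone at 5 nM final; reporter activity was measured by FRET-substrate fluorescence following 18 h at 37 C.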

Assay [11] is described as follows: qHTS assay to identify small molecule antagonists of the glucocorticoid receptor (GR) signaling pathway - cell viability counter screen (AID 720693). Also: nearly all actives have a fitted effect of over 55% in size.
Assay [12] is described as follows: qHTS assay for identifying genotoxic compounds that show differential cytotoxicity against isogenic chicken DT40 cell lines with known DNA damage response pathways - wild type cell line (AID 743012). Also: nearly all actives have a fitted effect of over 60% in size. Also: potency is read from the fitted curve at half-maximal effect. A digest of the protocol:
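Viability of DNA repair-proficient chicken DT40 cells was assessed by CellTiter-Glo luminescence following 40 h compound exposure at 37 C/5% CO2.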

A short description of assay [13]: qHTS assay for identifying genotoxic compounds that show differential cytotoxicity against isogenic chicken DT40 cell lines with known DNA damage response pathways - Rev3 mutant cell line (AID 743014). Also: nearly all actives have a fitted effect of over 55% in size. Also: potency is read from the fitted curve at half-maximal effect.
The nature of assay [14]: qHTS assay for identifying genotoxic compounds that show differential cytotoxicity against isogenic chicken DT40 cell lines with known DNA damage response pathways - Rad54/Ku70 mutant cell line (AID 743015). Also: nearly all actives have a fitted effect of over 60% in size. Also: potency is read from the fitted curve at half-maximal effect.
The nature of assay [15]: qHTS assay to identify small molecule antagonists of the androgen receptor (AR) signaling pathway - cell viability counter screen (AID 743033; also: nearly all actives have a fitted effect of over 45% in size; also: potency is read from the fitted curve at half-maximal effect).
A short description of assay [16]: qHTS assay to identify small molecule antagonists of the androgen receptor (AR) signaling pathway using the MDA cell line - cell viability counter screen (AID 743041; also: nearly all actives have a fitted effect of over 45% in size; also: potency is read from the fitted curve at half-maximal effect). An outline of the steps:
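Using the breast carcinoma line MDA-kb2 AR-luc, test chemicals were co-incubated with R1881 for 16 h; CellTiter-Fluor reagent, added at 15.5 h, provided a fluorescence measure of live cells.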

The values that follow come from PubChem BioAssay (Tox21).

SMILES strings stand for the structures. Where “and” joins values, the source holds several entries; their conditions need not be identical. Equal values may be shown once. Inconclusive results are not listed. Where a structure was tested more than once in an assay, its records may differ in their call. Calls of active or inactive are those of the source. Unless noted, calls follow the shape of the dose curve; as a rule, active = well fitted curve in the direction sought with a large enough effect in the repeat runs; inconclusive = weak or mixed curves; inactive = no such curve, though single readings can be large; an effect the other way counts as inactive or inconclusive.
% is scaled to controls: 0 for no effect and ±100 for the full control effect.

Sequence of Glucocorticoid receptor (Homo sapiens) (P04150 whole entry, looked up): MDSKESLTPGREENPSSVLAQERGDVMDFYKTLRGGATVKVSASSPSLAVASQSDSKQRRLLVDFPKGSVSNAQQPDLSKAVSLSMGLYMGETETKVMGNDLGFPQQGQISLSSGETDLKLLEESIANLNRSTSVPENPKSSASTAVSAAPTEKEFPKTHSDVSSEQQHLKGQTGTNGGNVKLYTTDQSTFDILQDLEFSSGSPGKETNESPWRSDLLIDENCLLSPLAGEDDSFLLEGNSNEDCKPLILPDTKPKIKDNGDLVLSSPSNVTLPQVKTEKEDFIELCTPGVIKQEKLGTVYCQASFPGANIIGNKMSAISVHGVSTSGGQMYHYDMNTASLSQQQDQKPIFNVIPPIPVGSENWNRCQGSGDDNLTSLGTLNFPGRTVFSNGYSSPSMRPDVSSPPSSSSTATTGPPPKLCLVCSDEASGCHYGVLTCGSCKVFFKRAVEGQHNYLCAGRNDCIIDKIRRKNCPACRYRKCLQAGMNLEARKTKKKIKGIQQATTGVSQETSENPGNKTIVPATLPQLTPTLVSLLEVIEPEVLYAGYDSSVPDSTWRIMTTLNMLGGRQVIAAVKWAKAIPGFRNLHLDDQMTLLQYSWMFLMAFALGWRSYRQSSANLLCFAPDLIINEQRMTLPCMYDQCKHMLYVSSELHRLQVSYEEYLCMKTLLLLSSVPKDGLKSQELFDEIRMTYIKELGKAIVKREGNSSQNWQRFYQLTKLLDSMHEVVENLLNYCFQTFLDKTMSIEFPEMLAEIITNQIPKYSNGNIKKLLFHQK

In the case of `ClC1=C(Cl)[C@]2(Cl)[C@@H]3[C@H]4C[C@H]([C@@H]5O[C@H]45)[C@@H]3[C@@]1(Cl)C2(Cl)Cl`, the outcome in [1], in assay [3], in assay [4] and in assay [5] was inactive. Moreover, the Potency result in assay [2], in assay [6], in assay [7], in assay [8], in [9] and in assay [10] was “inactive” in each case. Further, the Potency entry in assay [11], in assay [15] and in [16] was “inactive” in each case. In addition, the Potency in [12] was 29.8 µM (active) and 27.3 µM (active); in assay [13] it was 9.68 µM (active); in [14] it was 17.2 µM (active).

In the case of `Cc1c([N+](=O)[O-])cc2c(c1[N+](=O)[O-])C(C)(C)CC2(C)C`, the compound was classed as inactive in assay [1], in [3], in assay [4] and in [5]. Besides, the Potency entry in assay [2], in [6], in assay [7], in [8], in assay [9] and in [10] was “inactive” each time. Also, the Potency result in assay [12], in [14], in assay [15] and in assay [16] was “inactive” each time.

As to `CCN(CC)C(=S)S`, the compound was classed as inactive in assay [1], in assay [3], in assay [4] and in assay [5]. The Potency entry in [2], in [6], in [7], in assay [8] and in assay [10] was “inactive” throughout. For the same compound, the Potency entry in assay [9] is “inactive and 4.9 µM (active)”; in assay [12], 2.66 µM (active) and 5.42 µM (active) and 433 nM (active); in assay [14], 5.31 µM (active) and 5.42 µM (active) and 486 nM (active).

`Clc1ccc(C2(Cn3cncn3)OCCO2)c(Cl)c1`: the compound was called inactive in [1], in [3], in assay [4] and in assay [5]. Also, the Potency result in assay [2], in [6], in [7], in assay [8], in assay [9] and in assay [10] was “inactive” in each case. The Potency entry in assay [11], in assay [15] and in [16] was “inactive” throughout. Further, the Potency in [12] was 61.1 µM (active); in assay [14], “inactive and 61.1 µM (active)”.

As for `COc1nc(C)nc(NC(=O)NS(=O)(=O)c2ccccc2Cl)n1`, the call in assay [1], in assay [3], in assay [4] and in assay [5] was inactive. In addition, the Potency entry in [2], in assay [6], in assay [7], in assay [8], in assay [9] and in assay [10] was “inactive” in each case. The Potency result in [11], in [12], in assay [13], in assay [14], in assay [15] and in [16] was “inactive” throughout.

Regarding `CO/N=C(/C1=NOCCO1)c1ccccc1Oc1ncnc(Oc2ccccc2Cl)c1F`, the compound was classed as inactive in assay [1], in assay [3], in assay [4] and in [5]. Further, the Potency entry in assay [2], in [6], in assay [7], in assay [8], in [9] and in assay [10] was “inactive” in each case. Moreover, the Potency in [12] is 0.0306 µM (active); in assay [13], 0.0544 µM (active); in assay [14], 0.0153 µM (active); in assay [15], 6.91 µM (active); in assay [16], 30.6 µM (active).

In the case of `CCN(CC)C(=O)N[C@@H]1C=C2c3cccc4[nH]cc(c34)C[C@@H]2N(C)C1`, the compound was called inactive in [1], in assay [3], in assay [4] and in [5]. Further, the Potency entry in assay [2], in assay [6], in assay [7], in [8], in assay [9] and in assay [10] was “inactive” each time. Further, the Potency result in [11], in assay [15] and in [16] was “inactive” each time. For the same compound, the Potency in assay [12] was 7.5 µM (active); in assay [14] it was 16.8 µM (active).

Take `CCCCC/C=C\C/C=C\C/C=C\C/C=C\CCCC(=O)NCC(=O)O`: the fluorescence, % of fluorescein in assay [1] was -0.212% [at 3.72 µM] (inactive). Moreover, the fluorescence, % of fluorescent control in assay [2] is -0.0427% [at 3.72 µM] (inactive); in assay [4], 0.173% [at 3.72 µM] (inactive); in assay [6], -0.0542% [at 3.72 µM] (inactive); in [8], -0.108% [at 3.72 µM] (inactive). The activity change in assay [3] was 0.0424% [at 3.72 µM] (inactive). The fluorescence, % of Rose Bengal in [5] was 0.0912% [at 3.72 µM] (inactive). In assay [7], the fluorescence, % of fluorescein control is 0.0024% [at 3.72 µM] (inactive). Further, in assay [9], the activation is 0.54% [at 6.9 µM] (inactive). For the same compound, the activity change, negative = inhibition in assay [10] is 22.5% [at 7.04 µM] (inactive). Moreover, the viability change, negative = cytotoxic in assay [11] was -8.97% [at 7.04 µM] (inactive); in [16] it was -2.98% [at 8.47 µM] (inactive). The activity change, negative = cytotoxicity in [12] was 16.5% [at 8.52 µM] (inactive); in [14], 4.36% [at 8.55 µM] (inactive).
